Compounds with a hit are over-represented: about 7.4% of the library has one in this group of screens.
ELG1 genotoxic: induces genotoxicity in HEK293T cells with luciferase-tagged ELG1 | HEK293T ELG1-luciferase reporter, luminescence, 16 h | Potency, µM (titrated, usually from 46 µM), without a hit: top-dose activity change, positive = activation, most hits filed as activators | 330,000 tested, 1.3% active; further: % of control where 0% means no effect; nearly all actives have a fitted effect of over 60% in size
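Genotoxic stress is detected as increased luminescence from luciferase-tagged ELG1 in HEK293T cells, measured with ONE-Glo after a 16 hr treatment at 37 °C.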
SMN2 splice enh: increases expression of the SMN2 splice variant | HEK293 SMN2-luciferase splicing reporter, luminescence, 30-36 h | Potency, µM (series often up to 46.1 µM), without a hit: top-dose activity change, positive = activation, actives largely listed as activators | 210,000 tested, 2.8% active; further: % of control where 0% means no effect; nearly all actives have a fitted effect of over 55% in size
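HEK293 cells carry an SMN2 minigene-luciferase reporter in which exon 7 inclusion puts luciferase in frame. Cells were seeded at 2000 cells/well, attached for 10-12 hours, then exposed to compounds for 30-36 hours at 37C before ONE-Glo luminescence.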
NPC1 prom act: NPC1 promoter activation | 320,000 tested, 2.4% active | Huh7 NPC1 promoter luciferase reporter, 24 h | Potency, µM (highest dose often 9.22 µM), for the others: at the highest dose activation, usual class: activators | AID 485313; further: % of control where 0% means no effect; nearly all actives have a fitted effect of over 60% in size
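Cells: Huh7 expressing luciferase under the NPC1 promoter, 1500/well. Seeded 2 h, compound added, incubated 24 h at 37 °C. Luciferase reagent, 10 min ambient, then luminescence.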
Rab9 promoter act: Rab9 promoter activation; Huh7 Rab9 promoter-luciferase reporter, luminescence, 24 h; Potency, µM (highest dose often 9.22 µM), inactives show at the highest dose activation, negative = inhibition, actives largely listed as activators; 320,000 tested, 2.8% active; further: % of control where 0% means no effect; nearly all actives have a fitted effect of over 60% in size
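Using Huh7 cells stably transfected with Rab9 promoter–luciferase, compounds were incubated 24 h at 37 °C, 5% CO2; luciferase luminescence was read 10 min after reagent addition.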
FLuc counter: firefly luciferase modulation, counter-screen for miR-21 project; P08659; Potency, µM (series often up to 57.5 µM), for inactives: top-dose activity change, negative = inhibition, actives largely listed as inhibitors; AID 588342; purified FLuc, Km substrates, luminescence inhibition; 360,000 tested, 6.9% active;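 further: plate controls were vehicle for no effect and reference inhibitor for full effect; nearly all actives have a fitted effect of over 55% in size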
Target sequence (P08659 whole entry, looked up): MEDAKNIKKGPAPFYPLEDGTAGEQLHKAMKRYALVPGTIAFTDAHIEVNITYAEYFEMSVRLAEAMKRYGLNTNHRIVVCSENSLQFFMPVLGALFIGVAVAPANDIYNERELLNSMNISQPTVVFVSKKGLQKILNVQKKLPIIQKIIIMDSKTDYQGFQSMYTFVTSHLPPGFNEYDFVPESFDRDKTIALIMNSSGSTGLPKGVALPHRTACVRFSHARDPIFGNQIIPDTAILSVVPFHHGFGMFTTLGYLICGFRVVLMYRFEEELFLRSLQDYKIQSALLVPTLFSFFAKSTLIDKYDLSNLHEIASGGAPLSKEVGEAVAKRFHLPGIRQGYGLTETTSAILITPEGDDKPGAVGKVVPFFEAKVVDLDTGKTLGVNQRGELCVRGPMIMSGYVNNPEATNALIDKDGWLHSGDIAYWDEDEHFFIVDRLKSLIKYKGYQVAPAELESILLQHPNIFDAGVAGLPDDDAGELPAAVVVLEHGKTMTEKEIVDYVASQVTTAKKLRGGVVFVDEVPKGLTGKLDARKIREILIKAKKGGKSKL
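Biochemical qHTS of compounds, final roughly 60 µM downward over six points, against 10 nM purified firefly luciferase using Km concentrations of substrates (10 uM D-luciferin, 10 uM ATP) in Tris acetate pH 7.5 buffer; luminescence output.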
* marks the source's active call; other numbers are inactive results; [ ] = remark or other dose. The call rests on the fitted dose curve; in most records, active means well fitted curve in the direction sought with a large enough effect; inconclusive means small, poorly fitted or top-dose-only effect, or another doubt; inactive means no such curve, though single readings can be large; an effect the other way counts as inactive or inconclusive. Potency means the concentration at half of the fitted maximal effect.

`COc1ccc(/C(C)=N/Nc2cccc(C(=O)O)c2)cc1OC` gave ELG1 genotoxic 5.17µM*, SMN2 splice enh 10µM*, NPC1 prom act 1µM*, Rab9 promoter act 1.12µM* and FLuc counter 3.79µM*.
For Nc1c(C(=O)c2ccco2)oc2ccccc12 the results were ELG1 genotoxic 11.0%, SMN2 splice enh 17.4%, NPC1 prom act 15.1%, Rab9 promoter act 23.6% and FLuc counter inconclusive.
O=C(COC(=O)c1ccccc1)Nc1ncc([N+](=O)[O-])s1 was read as ELG1 genotoxic -1.7%.
NC(Cc1cnc[nH]1)C(=O)Nc1ccc2ccccc2c1 (stereo not drawn) was read as SMN2 splice enh 12.6µM*.
Screening O=C(Nc1ccc2c(c1)C(=O)NC2=O)c1ccc2ncsc2c1 returned ELG1 genotoxic inconclusive, SMN2 splice enh 11.2µM*, NPC1 prom act inconclusive, Rab9 promoter act inconclusive and FLuc counter inconclusive.
Screening O=C(/C=C/c1ccccc1[N+](=O)[O-])Nc1cccc(S(=O)(=O)NC2=NCCCCC2)c1 returned ELG1 genotoxic 0.1%.
For Nc1nc2c(s1)CC(c1ccccc1)CC2 (stereo not drawn) the results were ELG1 genotoxic 1.6%, SMN2 splice enh -16.3%, NPC1 prom act 3.7%, Rab9 promoter act -0.3% and FLuc counter 23.9µM*.
Screening CCN1CCN(CC(=O)N/N=C/c2cc(Br)cs2)CC1 returned ELG1 genotoxic -0.9%, NPC1 prom act -5.0%, Rab9 promoter act 1.2% and FLuc counter -0.1%.
`Cc1ccccc1COc1ccc(-c2nn[nH]n2)cc1` gave ELG1 genotoxic 9.1%, NPC1 prom act 4.4%, Rab9 promoter act 20.9% and FLuc counter 26.9µM*.
Screening CCCCc1nnc(NC(=O)CCSc2ccccc2)s1 returned ELG1 genotoxic -1.1%, SMN2 splice enh -13.5%, NPC1 prom act 4.2%, Rab9 promoter act -0.4% and FLuc counter 0.0%.
For O=C(Nc1ccc(SC(F)F)cc1)c1ccc(F)cc1 the results were ELG1 genotoxic inconclusive, SMN2 splice enh 11.2µM*, NPC1 prom act 2.24µM*, Rab9 promoter act 1.26µM* and FLuc counter 8.49µM*.
O=C(CCc1nnc2ccc(NCc3ccccc3)nn12)NC1CCCC1 was read as ELG1 genotoxic inconclusive, NPC1 prom act -0.2%, Rab9 promoter act -2.1% and FLuc counter 0.5%.
For COc1cc(C(=O)NCc2nnc(SCC(=O)NC3CCCCC3)o2)cc(OC)c1OC the results were ELG1 genotoxic 11.5%, NPC1 prom act 0.0%, Rab9 promoter act -0.2% and FLuc counter 0.2%.
For Cc1ccc(S(=O)(=O)N2CCCc3cc(NC(=O)c4ccccc4Cl)ccc32)cc1 the results were FLuc counter 3.1%.
For COc1ccccc1-c1c(C)nn2c(N)c(-c3ccccc3)cnc12 the results were ELG1 genotoxic -0.5%, NPC1 prom act 11.8%, Rab9 promoter act 15.1% and FLuc counter 19µM*.
`O=C1N/C(=C/c2ccsc2)C(=O)N1c1ccccc1` gave ELG1 genotoxic inconclusive, SMN2 splice enh 28.7%, NPC1 prom act inconclusive, Rab9 promoter act 2.82µM* and FLuc counter inconclusive.
Screening CC(C)(C)CC(=O)N1CCN(Cc2ccc3c(c2)OCO3)CC1 returned ELG1 genotoxic -4.3%, NPC1 prom act 0.4%, Rab9 promoter act 7.1% and FLuc counter 8.4%.
Screening CCn1c(=S)[nH]c2cc(S(=O)(=O)N3CCCCC3)ccc21 returned ELG1 genotoxic 9.2µM*, NPC1 prom act -2.6%, Rab9 promoter act -3.5% and FLuc counter 7.3%.
Screening Cc1ccc(-c2nc(N/N=C/c3ccncc3)c3ccccc3n2)cc1 returned ELG1 genotoxic inconclusive, SMN2 splice enh -24.2%, NPC1 prom act inconclusive, Rab9 promoter act 2µM* and FLuc counter 0.0757µM*.
`CCOC(=O)c1c(-c2ccc(OC)c(OC)c2)csc1NC(=O)c1ccc(C)cc1` gave SMN2 splice enh -5.5% and FLuc counter -0.2%.
For CC(C)CCN1C(=O)C2(OCCCO2)c2cc(Cl)ccc21 the results were ELG1 genotoxic 0.5%, NPC1 prom act -1.9%, Rab9 promoter act -1.1% and FLuc counter 1.2%.
`Cc1ccc(OCC(=O)Nc2ccc3c(c2)OCO3)cc1C` gave ELG1 genotoxic 8.4%, NPC1 prom act 5.1%, Rab9 promoter act 15.7% and FLuc counter 23.9µM*.
Screening Cc1ccc(C(=O)c2cc3ccccc3o2)cc1 returned ELG1 genotoxic inconclusive, SMN2 splice enh inconclusive, NPC1 prom act 2µM*, Rab9 promoter act 2.24µM* and FLuc counter 2.13µM*.
`COc1cccc(C(=O)NCCS(=O)(=O)NC2CCCC2)c1` gave ELG1 genotoxic -6.9%, NPC1 prom act 0.7%, Rab9 promoter act 6.8% and FLuc counter 2.6%.
For CC(C)=CC(=O)OCc1cc([N+](=O)[O-])cc2c1OCOC2 the results were ELG1 genotoxic inconclusive, SMN2 splice enh inconclusive, NPC1 prom act 10.2%, Rab9 promoter act inconclusive and FLuc counter 23.9µM*.
For COc1ccc(-c2csc(-n3cccn3)n2)cc1 the results were ELG1 genotoxic inconclusive, NPC1 prom act 2.51µM*, Rab9 promoter act 1.41µM* and FLuc counter 3.79µM*.
`CCn1nnnc1SCC(=O)Nc1nnc(C(C)C)s1` gave ELG1 genotoxic 5.5%, SMN2 splice enh 0.398µM*, NPC1 prom act -2.3%, Rab9 promoter act -5.4% and FLuc counter 4.6%.
For Cc1ccc(C2C(C#N)=C(N)Oc3cc(N)ccc32)cc1 (stereo not drawn) the results were ELG1 genotoxic -0.6%, NPC1 prom act -7.1%, Rab9 promoter act 5.1% and FLuc counter -3.5%.
`Cc1cccc(N2CCN(CCNC(=O)C3COc4ccccc4C3)CC2)c1C` (stereo not drawn) gave FLuc counter -0.8%.
Screening COC(=O)CCC(=O)c1oc2ccc(OC)cc2c1N returned ELG1 genotoxic 3.66µM*, SMN2 splice enh inconclusive, NPC1 prom act 2.51µM*, Rab9 promoter act 4.47µM* and FLuc counter 3.38µM*.
CCN(CC)C(=O)c1sc2c(c1C)c(=O)n(-c1ccc(C)c(C)c1)c(=O)n2Cc1cc(=O)n2c(C)cccc2n1 was read as FLuc counter -1.1%.
COc1ccc2c(c1)c1c(c(=O)n(-c3cccc(C)c3)c(=O)n1Cc1cccc(Cl)c1)n2C was read as FLuc counter -3.6%.
For Cc1cc2cc3c(cc2nc1SCc1ccccn1)OCCO3 the results were ELG1 genotoxic 9.6%, SMN2 splice enh -11.5%[1.84 µM], NPC1 prom act -4.4%, Rab9 promoter act inconclusive and FLuc counter inconclusive.
`O=C(N=Nc1c(O)[nH]c2ccc([N+](=O)[O-])cc12)c1ccccc1Cl` gave ELG1 genotoxic 0.1%, NPC1 prom act 14.2%, Rab9 promoter act 7.6% and FLuc counter -15.6%.
